About 79,000 compounds went through this panel and 15% of them were active in at least one assay; those are over-represented in the sample as a whole. A number with no mark means an inactive call. Active and inactive are the calls of the source. Cut-off read from the data, not from the text of the source: active = growth inhibition above about 70%; inactive = the rest.
Experiments:
[1] = NCI Yeast Anticancer Drug Screen. Data for the rad50 strain (AID 155);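 note: 0% = growth of vehicle-only cultures of the same strain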; conditions: S. cerevisiae rad50 strain growth inhibition; at 50.0 µM; active compounds read high
Outline: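 Growth of the mutant yeast was measured after compound exposure and referenced to vehicle-treated cultures.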

[2] = NCI Yeast Anticancer Drug Screen. Data for the mec2-1 strain (AID 157); conditions: S. cerevisiae mec2-1 strain, at 50.0 µM, active compounds read high
Outline: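 Cells of the genetically defined mec2-1 yeast strain are incubated with test compound. Inhibition of growth is calculated against vehicle-treated controls.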

[3] = NCI Yeast Anticancer Drug Screen. Data for the sgs1 mgt1 strain (AID 161);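 note: 0% = growth of cultures given vehicle only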; conditions: S. cerevisiae sgs1 mgt1 strain, at 50.0 µM, active compounds read high
Outline: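 Read-out: growth inhibition vs vehicle controls. Cells: mutant yeast strain deficient in DNA damage repair.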

[4] = NCI Yeast Anticancer Drug Screen. Data for the cln2 rad14 strain (AID 165);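 note: 0% = growth equal to vehicle treated cultures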; conditions: S. cerevisiae cln2 rad14 strain, at 50.0 µM, active compounds read high
Outline: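 The screen exposed genetically defined yeast (cln2 rad14) to test compounds and scored growth inhibition relative to vehicle-treated controls.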

[5] = NCI Yeast Anticancer Drug Screen. Data for the bub3 strain (AID 167); conditions: S. cerevisiae bub3 mutant strain, at 50.0 µM, active compounds read high
Outline: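 Whole-cell yeast assay. The mutant strain was incubated with compounds, and growth inhibition was determined by comparison with vehicle-treated cells.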

[6] = NCI Yeast Anticancer Drug Screen. Data for the mlh1 rad18 strain (AID 175); conditions: S. cerevisiae mlh1 rad18 strain growth inhibition; at 50.0 µM; active compounds read high
Outline: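 Compound-treated yeast growth, normalised to vehicle controls. Strain bears defined DNA repair mutations.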

COC(=O)CC(NC(=O)C(Cc1ccccc1)NC(=O)OCc1ccccc1)C(=O)O (centres undefined)
growth inhibition [1]: 31.5%
growth inhibition [2]: 9.15%
growth inhibition [3]: 18.2%
growth inhibition [4]: 11.7%
growth inhibition [5]: 2.1%
growth inhibition [6]: 23.1%

O=C(O)c1ccccc1C(=O)OC1CC2C=CC1C21CC1 (centres undefined)
growth inhibition [1]: -12.2%
growth inhibition [2]: -13.2%
growth inhibition [3]: -15.3%
growth inhibition [4]: -1.9%
growth inhibition [5]: -6.2%
growth inhibition [6]: -9.75%

Nc1ccccc1N
growth inhibition [1]: -7.9%
growth inhibition [2]: -13.3%
growth inhibition [3]: 14.4%
growth inhibition [4]: -4.5%
growth inhibition [5]: -29.9%
growth inhibition [6]: -0.35%

COc1ccccc1OC(=O)Nc1ccc(S(=O)(=O)N(C)C)cc1
growth inhibition [1]: 28.2%
growth inhibition [2]: 8.5%
growth inhibition [3]: 0%
growth inhibition [4]: 4.1%
growth inhibition [5]: 8.65%
growth inhibition [6]: 6.65%

Cc1ccccc1OCC(C)OC(N)=O (centres undefined)
growth inhibition [1]: 6.1%
growth inhibition [2]: -11.4%
growth inhibition [3]: 2.1%
growth inhibition [4]: -16.4%
growth inhibition [5]: 7%
growth inhibition [6]: 6.15%

Cc1ccc(S(=O)(=O)NC(Cc2ccc(O)cc2)C(=O)O)cc1 (centres undefined)
growth inhibition [1]: 1.5%
growth inhibition [2]: -8.4%
growth inhibition [3]: 5.25%
growth inhibition [4]: -57.2%
growth inhibition [5]: 12.6%
growth inhibition [6]: 35.5%

NCCSCc1ccccc1Cl
growth inhibition [1]: -10.3%
growth inhibition [2]: -27.2%
growth inhibition [3]: -50.9%
growth inhibition [4]: -33.5%
growth inhibition [5]: -23.6%
growth inhibition [6]: -0.4%

CCCC1(C)COC(/C=C/c2ccccc2)OC1 (centres undefined)
growth inhibition [1]: 6.85%
growth inhibition [2]: -9.7%
growth inhibition [3]: -8.3%
growth inhibition [4]: -1.85%
growth inhibition [5]: -8.2%
growth inhibition [6]: 8.4%

c1ccc(C(N=NC(c2ccccc2)c2ccccc2)c2ccccc2)cc1
growth inhibition [1]: 4.4%
growth inhibition [2]: -10.3%
growth inhibition [3]: 3.75%
growth inhibition [4]: -18.3%
growth inhibition [5]: -21.8%
growth inhibition [6]: 16.8%

O=C(CCc1n[nH]c(=S)o1)Nc1ccccc1
growth inhibition [1]: 18.4%
growth inhibition [2]: 17.4%
growth inhibition [3]: 30.4%
growth inhibition [4]: 15.8%
growth inhibition [5]: 14.1%
growth inhibition [6]: 35.3%

CCOC(=O)c1c(C)csc1NC(=O)CSCC(=O)OC
growth inhibition [1]: 10.2%
growth inhibition [2]: -4%
growth inhibition [3]: 30.5%
growth inhibition [4]: 19.9%
growth inhibition [5]: 41%
growth inhibition [6]: 31.6%

COc1ccc(Nc2nc3cc(C(F)(F)F)ccc3nc2-c2ccccc2)cc1OC
growth inhibition [1]: 2.05%
growth inhibition [2]: 2.65%
growth inhibition [3]: -48.2%
growth inhibition [4]: -4.85%
growth inhibition [5]: -12.4%
growth inhibition [6]: -24.4%

O=c1cc(Nc2ccccc2Cl)[nH]c(=O)[nH]1
growth inhibition [1]: 9.8%
growth inhibition [2]: 2.2%
growth inhibition [3]: -5.15%
growth inhibition [4]: -41.8%
growth inhibition [5]: -27.4%
growth inhibition [6]: -13.2%

Oc1ccc(O)c2c1CC=CC2
growth inhibition [1]: 12.2%
growth inhibition [2]: 22.6%
growth inhibition [3]: 27.9%
growth inhibition [4]: 13%
growth inhibition [5]: 18.3%
growth inhibition [6]: 16.4%

Nc1ncnc2c1ncn2C1C=CC(COS(N)(=O)=O)C1 (centres undefined)
growth inhibition [1]: 13.2%
growth inhibition [2]: 21.9%
growth inhibition [3]: 0.7%
growth inhibition [4]: 10.8%
growth inhibition [5]: 13.9%
growth inhibition [6]: 29.4%

C(=N\c1nccs1)/c1ccc(/C=N/c2nccs2)cc1
growth inhibition [1]: -5.2%
growth inhibition [2]: -5.2%
growth inhibition [3]: 1.6%
growth inhibition [4]: 9%
growth inhibition [5]: 12.1%
growth inhibition [6]: 7%

Cc1cc2nc(-c3ccccn3)c(-c3ccccn3)nc2cc1C
growth inhibition [1]: 2.05%
growth inhibition [2]: -18.9%
growth inhibition [3]: 6.9%
growth inhibition [4]: 20.1%
growth inhibition [5]: -7.75%
growth inhibition [6]: 21.4%

CCN(CC)c1ccccc1S(=O)(=O)O
growth inhibition [1]: -5.45%
growth inhibition [2]: -5.3%
growth inhibition [3]: 2.9%
growth inhibition [4]: -42.9%
growth inhibition [5]: -6.85%
growth inhibition [6]: -6.35%

O=C(C1OC1c1ccccc1)C1OC1c1ccccc1 (centres undefined)
growth inhibition [1]: -6.05%
growth inhibition [2]: 10.2%
growth inhibition [3]: 9.55%
growth inhibition [4]: -12.4%
growth inhibition [5]: 62.1%
growth inhibition [6]: 37%

CCOC(=O)NN1C(=O)c2cccc3c([N+](=O)[O-])ccc(c23)C1=O
growth inhibition [1]: 86.2% (active)
growth inhibition [2]: 61.9%
growth inhibition [3]: 93.5% (active)
growth inhibition [4]: 88.4% (active)
growth inhibition [5]: 78.3% (active)
growth inhibition [6]: 85.8% (active)

O=C(O)C1C(Br)C(Br)C1C(=O)O (centres undefined) (tested in a mixture with another compound)
growth inhibition [1]: 0.25%
growth inhibition [2]: -16.6%
growth inhibition [3]: -12.2%
growth inhibition [4]: -22.2%
growth inhibition [5]: -15.3%
growth inhibition [6]: -19.3%

C[n+]1cc(Br)c2ccccc2c1
growth inhibition [1]: 4.05%
growth inhibition [2]: -6.25%
growth inhibition [3]: 3.4%
growth inhibition [4]: -13.2%
growth inhibition [5]: 1.4%
growth inhibition [6]: 3.45%

[Cl][Pt+2][Cl].[NH-]c1ccccc1F.[NH-]c1ccccc1F
growth inhibition [1]: 11.2%
growth inhibition [2]: 32.9%
growth inhibition [3]: -14.8%
growth inhibition [4]: 15.8%
growth inhibition [5]: -26.9%
growth inhibition [6]: 34.4%

Cc1cc(C(C)(C)C)ccc1S(=O)(=O)/C=C/c1ccccc1
growth inhibition [1]: -18.6%
growth inhibition [2]: -23.1%
growth inhibition [3]: -6.1%
growth inhibition [4]: 0.45%
growth inhibition [5]: -1.7%
growth inhibition [6]: -26.1%

Cc1ccccc1S(=O)(=O)N1C(=O)c2ccccc2S1(=O)=O
growth inhibition [1]: 12.8%
growth inhibition [2]: -13.8%
growth inhibition [3]: 5.35%
growth inhibition [4]: 10.2%
growth inhibition [5]: 5.15%
growth inhibition [6]: -13.8%

O=C(NO)c1cc(O)c(O)c(O)c1
growth inhibition [1]: -14.5%
growth inhibition [2]: 1.75%
growth inhibition [3]: -16.7%
growth inhibition [4]: -11.6%
growth inhibition [5]: -5.75%
growth inhibition [6]: -25.4%

O=C1NC(=S)N/C1=C\c1ccco1
growth inhibition [1]: 21.9%
growth inhibition [2]: 10.2%
growth inhibition [3]: 0.5%
growth inhibition [4]: 15.2%
growth inhibition [5]: 26.5%
growth inhibition [6]: 32%

CCCCCCCCCCCCCCCCn1cnc2c(Cl)ncnc21
growth inhibition [1]: 23.2%
growth inhibition [2]: 3.9%
growth inhibition [3]: -19.5%
growth inhibition [4]: 12.8%
growth inhibition [5]: -2.6%
growth inhibition [6]: 2.55%

Cc1ccc(N=Nc2c(O)ccc3n[nH]nc23)cc1
growth inhibition [1]: 2.75%
growth inhibition [2]: 0.2%
growth inhibition [3]: 31.9%
growth inhibition [4]: -46%
growth inhibition [5]: 18.9%
growth inhibition [6]: 6.95%

Cn1cc(-n2[nH]c(=O)n(-c3ccccc3)c2=O)c(=O)n(C)c1=O
growth inhibition [1]: -50%
growth inhibition [2]: 8.2%
growth inhibition [3]: -1.1%
growth inhibition [4]: -21.3%
growth inhibition [5]: 16.1%
growth inhibition [6]: 13.3%

CCOC(=O)c1cnc(=S)[nH]c1N
growth inhibition [1]: 40.5%
growth inhibition [2]: -8.35%
growth inhibition [3]: -19.2%
growth inhibition [4]: 7.9%
growth inhibition [5]: -3.15%
growth inhibition [6]: -43.5%

Brc1cc(Br)c(-c2c(Br)cc(Br)cc2Br)c(Br)c1
growth inhibition [1]: -20.8%
growth inhibition [2]: -30.2%
growth inhibition [3]: -16.1%
growth inhibition [4]: 4.2%
growth inhibition [5]: -7.5%
growth inhibition [6]: -15.7%

CCOC(=O)Cc1nc2sc3c(c2c(=O)[nH]1)CCCC3
growth inhibition [1]: 10.4%
growth inhibition [2]: 1.8%
growth inhibition [3]: 22.4%
growth inhibition [4]: -0.9%
growth inhibition [5]: 3.9%
growth inhibition [6]: 17.2%

CCCCOC(=O)c1ccccc1
growth inhibition [1]: -7%
growth inhibition [2]: 13.7%
growth inhibition [3]: -10.2%
growth inhibition [4]: -2.8%
growth inhibition [5]: -1.4%
growth inhibition [6]: 18.1%

CCCC(C)OC(=O)CC(c1ccccc1)N1CCCCC1 (centres undefined)
growth inhibition [1]: 41.7%
growth inhibition [2]: -10.1%
growth inhibition [3]: 23.4%
growth inhibition [4]: -23.6%
growth inhibition [5]: 40.2%
growth inhibition [6]: 26.5%

Cc1cc2c(cc1C)NC1C(=O)C(c3ccccc3Cl)OC1=N2 (centres undefined)
growth inhibition [1]: -1.2%
growth inhibition [2]: -10.4%
growth inhibition [3]: -2.4%
growth inhibition [4]: 4.55%
growth inhibition [5]: 0.55%
growth inhibition [6]: 3.15%

NC(CS)C(=O)NCCNCCNc1ccc(NCCNCCNC(=O)C(N)CS)c2c1C(=O)c1c(O)ccc(O)c1C2=O (centres undefined)
growth inhibition [1]: -30.4%
growth inhibition [2]: -12.4%
growth inhibition [3]: 2.1%
growth inhibition [4]: -0.85%
growth inhibition [5]: -10.5%
growth inhibition [6]: -12.7%

O=C1OC(c2ccccc2)=N/C1=C\c1cccc2ccccc12
growth inhibition [1]: -45.9%
growth inhibition [2]: -36.6%
growth inhibition [3]: -13.6%
growth inhibition [4]: 0.35%
growth inhibition [5]: -16.4%
growth inhibition [6]: -31.1%

CCCC(O)c1ccccc1 (centres undefined)
growth inhibition [1]: 31.2%
growth inhibition [2]: 35.8%
growth inhibition [3]: -9.65%
growth inhibition [4]: 5.3%
growth inhibition [5]: 3.7%
growth inhibition [6]: 18.9%
